Assay results published in PubChem BioAssay (EPA / NIEHS).
Inconclusive results are not listed. Calls of active or inactive are those of the source. Rule for the calls: active = hit-call score of the fitted dose curve at least 0.9, where 1 is the maximum; inconclusive = response in the unintended direction; inactive = score below 0.9.

Tests used:
[1] = ATG_XTT_Cytotoxicity: Cytotoxicity Assessment in the Attagene TRANS-FACTORIAL HepG2 Assay (AID 2283584)
Method in brief: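 Transfect HepG2 with GAL4-UAS reporter units, dose compound, incubate 24 h, then measure viable cell number by XTT. Fit concentration response against DMSO baseline.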

[2] = TOX21_p53_BLA_p2_viability: Viability Assessment in the Tox21 HCT-116 p53 Agonism Beta-lactamase Assay, Phase 2 (AID 2283591);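 note: compound exposure lasted 16 h at 37 °C; actives lower the ATP signal meaning cytotoxicity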
Method in brief: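 HCT116 p53-bla cells, 4000/well, dosed after 5 h plating (217-fold dilution of DMSO stocks) and incubated 16 h at 37C. Viability taken as cellular ATP by CellTiter-Glo luminescence after 30 min RT; signal loss marks cytotoxicity.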

[3] = target: Cellular tumor antigen p53 (Homo sapiens) (UniProt P04637); assay: TOX21_p53_BLA_p3_ratio: Tox21 HCT-116 p53 Agonism Beta-lactamase Assay, Ratio, Phase 3 (AID 2283596)
Cellular tumor antigen p53 (Homo sapiens), sequence (P04637 whole entry, looked up): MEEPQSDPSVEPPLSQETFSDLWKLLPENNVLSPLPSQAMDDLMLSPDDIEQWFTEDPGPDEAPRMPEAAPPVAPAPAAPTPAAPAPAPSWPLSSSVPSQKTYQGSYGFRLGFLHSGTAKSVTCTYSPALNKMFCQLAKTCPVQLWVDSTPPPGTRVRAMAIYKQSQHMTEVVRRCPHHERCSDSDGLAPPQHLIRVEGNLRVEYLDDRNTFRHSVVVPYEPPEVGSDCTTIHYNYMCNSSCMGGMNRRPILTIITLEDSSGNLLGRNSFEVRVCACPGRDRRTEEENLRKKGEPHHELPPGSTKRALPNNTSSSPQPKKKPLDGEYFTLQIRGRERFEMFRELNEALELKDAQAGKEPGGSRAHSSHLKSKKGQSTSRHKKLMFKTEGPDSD
Method in brief: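 Cells were seeded at 4000/well, rested 5 h at 37C, then dosed with DMSO compound solutions (217-fold dilution) for 16 h. CCF4-AM substrate was loaded for 2 h at room temperature, and the 460/530 nm emission ratio was fitted for gain of signal versus DMSO.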

[4] = TOX21_p53_BLA_p4_viability: Viability Assessment in the Tox21 HCT-116 p53 Agonism Beta-lactamase Assay, Phase 4 (AID 2283597);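 note: hits lower the luminescence signal meaning cytotoxicity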
Method in brief: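 Viability is taken as cellular ATP: after 16 h compound exposure of HCT116 cells and a 2 h room-temperature CCF4-AM substrate step, CellTiter-Glo reagent is added and luminescence is measured 30 min later.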

[5] = target: Cellular tumor antigen p53 (Homo sapiens) (UniProt P04637); assay: TOX21_p53_BLA_p5_ratio: Tox21 HCT-116 p53 Agonism Beta-lactamase Assay, Ratio, Phase 5 (AID 2283599)
Method in brief: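 HCT-116 p53-bla cells (4000/well) plated 5 h, dosed with compound (217-fold DMSO dilution) for 16 h at 37 C; CCF4-AM substrate 2 h at room temperature. Activity is the 460/530 nm emission ratio (405 nm excitation), fitted in gain-of-signal direction versus DMSO.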

[6] = TOX21_p53_BLA_p5_viability: Viability Assessment in the Tox21 HCT-116 p53 Agonism Beta-lactamase Assay, Phase 5 (AID 2283600)
Method in brief: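 Viability is taken from cellular ATP content, measured by luciferase luminescence in the same wells after the beta-lactamase ratio read. Cells are seeded at 4000 per well and exposed to DMSO-dissolved compounds, diluted 217-fold, for 16 h.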

[7] = target: Cellular tumor antigen p53 (Homo sapiens) (UniProt P04637); assay: TOX21_p53_BLA_p4_ratio: Tox21 HCT-116 p53 Agonism Beta-lactamase Assay, Ratio, Phase 4 (AID 2283601)
Method in brief: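 HCT-116 p53 beta-lactamase reporter cells (4000/well) preincubated 5 h, then compound (217-fold dilution of DMSO stock) for 16 h at 37C. CCF4-AM substrate added 2 h at room temperature; 460/530 nm emission ratio fitted upward versus DMSO.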

[8] = target: Cellular tumor antigen p53 (Homo sapiens) (UniProt P04637); assay: TOX21_p53_BLA_p2_ratio: Tox21 HCT-116 p53 Agonism Beta-lactamase Assay, Ratio, Phase 2 (AID 2283592)
Method in brief: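 Cleaved-to-uncleaved substrate ratio (460 vs 530 nm) measured in HCT116 cells with an inducible beta-lactamase reporter linked to p53 activity. Compounds incubated 16 h at 37C before 2 h room-temperature CCF4-AM loading.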

[9] = TOX21_p53_BLA_p3_viability: Viability Assessment in the Tox21 HCT-116 p53 Agonism Beta-lactamase Assay, Phase 3 (AID 2283593);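 note: cells exposed to compound for 16 h before reading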
Method in brief: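 HCT116 cells, 4000/well, dosed 5 h after plating by pin transfer (217-fold dilution from DMSO stock) and incubated 16 h at 37C, 5% CO2. Viability read as ATP luminescence with CellTiter-Glo after 30 min at room temperature.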

Measured: AC50

CCCOCCOCCOCCO
not listed: [8] | [9]
inactive: all other assays above

CCCCCc1ccc(Cl)cc1
inactive: [1] | [2] | [3] | [5] | [7]

C=C(C)[C@H]1CC=C(C)CC1
inactive: [1] | [2] | [5] | [7]

Cc1oncc1C(=O)Nc1ccc(C(F)(F)F)cc1
not listed: [2] | [7]
inactive: all other assays above

O=Cc1ccc(CO)o1
not listed: [8] | [9]
inactive: all other assays above

Cc1ccccc1C
not listed: [2] | [3] | [4]
inactive: all other assays above

C1=Cc2ccccc2C1
inactive: [1] | [8] | [9] | [4] | [6]

CCC(=O)Oc1ccc(/C(CC)=C(\CC)c2ccc(OC(=O)CC)cc2)cc1
active: [8] 6.81 µM | [3] 16.4 µM | [5] 5.08 µM
inactive: [1] | [6] | [7]

CCCCOCCOC(=O)COc1nc(Cl)c(Cl)cc1Cl
not listed: [2] | [5]
inactive: all other assays above

C=CCCCCCCCCC(=O)OCCCC
not listed: [2] | [4] | [7]
inactive: all other assays above

ON(Cc1ccccc1)Cc1ccccc1
inactive: [1] | [8] | [9] | [3] | [6]

COc1cc(C)ccc1C(C)C
not listed: [2] | [4]
inactive: all other assays above

CC1=NN(c2cc(S(=O)(=O)O)ccc2Cl)C(=O)C1N=Nc1ccccc1 (configuration not stated)
not listed: [2] | [6] | [9]
inactive: all other assays above

NC(=O)NNC(N)=O
not listed: [2] | [7] | [9]
inactive: all other assays above

CC(C)c1ccc(C#N)cc1
inactive: [1] | [8] | [9] | [6] | [7]

Cc1ccc(C(C)(C)C)cc1
not listed: [2] | [4] | [9]
inactive: all other assays above

CCOC(=O)c1ccccc1C(=C1C=C(Br)C(=O)C(Br)=C1)c1cc(Br)c(O)c(Br)c1
active: [8] 10.2 µM | [3] 10.4 µM | [4] 9.49 µM | [5] 15.2 µM | [7] 8.23 µM
inactive: [1] | [6]

CC(C)(C)C(=O)C=Cc1ccc(Cl)cc1
not listed: [2] | [6]
inactive: all other assays above

COc1ccc([C@@H]2CC(=O)c3c(O)cc(O[C@@H]4O[C@H](CO[C@@H]5O[C@@H](C)[C@H](O)[C@@H](O)[C@H]5O)[C@@H](O)[C@H](O)[C@H]4O)cc3O2)cc1OC
inactive: [1] | [8] | [3] | [4] | [6]

C=C[Si](OC(C)=O)(OC(C)=O)OC(C)=O
not listed: [2] | [4]
inactive: all other assays above

CCCCCCOc1cc(C)c(O)c(C)c1C
inactive: [1] | [8] | [9]
active: [4] 46.1 µM | [7] 82.5 µM

Cc1cccc(C(=O)O)c1
not listed: [2] | [5] | [6]
inactive: all other assays above

CCC(C)(C)C1CCCCC1OC(C)=O (configuration not stated)
not listed: [2] | [4]
inactive: all other assays above

COC(=O)c1cc(Cl)ccc1[N+](=O)[O-]
inactive: [1] | [8] | [3] | [5] | [7]

c1ccc(CNCc2ccccc2)cc1
inactive: [1] | [8] | [3] | [4]

C[Si](C)(CCCN)O[Si](C)(C)CCCN
not listed: [2] | [5] | [6]
inactive: all other assays above

CNC(=S)N(C)C
not listed: [2] | [5] | [6]
inactive: all other assays above

CC(=O)C=CC1C(C)=CCC(C)C1(C)C (configuration not stated)
not listed: [2] | [3] | [4]
inactive: all other assays above

CCN(CCO)c1cccc(C)c1
inactive: [1] | [8] | [3] | [5]

CCCC(=O)OCc1ccccc1
not listed: [2] | [4] | [5]
inactive: all other assays above

Cc1ccc(C(C)c2ccc(C)c(C)c2)cc1C
inactive: [1] | [8] | [3] | [5] | [7]

CCCCCCC1(C)CCC(=O)O1 (configuration not stated)
not listed: [2] | [5] | [6]
inactive: all other assays above
